The results in this text go back to PubChem BioAssay (Tox21).

The nature of test [1]: qHTS assay to identify small molecule antagonists of the vitamin D receptor (VDR) signaling pathway - cell viability counter screen (AID 743225). Note: nearly all actives have a fitted effect of over 50% in size. In a few lines: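 VDR-bla HEK 293T cells, 4 h pre-incubation at 37C, then compound plus 1-alpha,25-dihydroxyvitamin D3 (3 nM final) for 16 h. After the beta-lactamase FRET read, CellTiter-Glo was added to the same wells; luminescence after 30 min at room temperature.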

Test [2] is described as follows: qHTS assay to identify small molecule agonists of the NFkB signaling pathway - cell viability counter screen (AID 1159515; calls by dose curve; note: series mostly up to about 61 µM; nearly all actives have a fitted effect of over 55% in size). The method in brief: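 Plate 2,000 NFkB-bla ME-180 cells/well; incubate overnight. Add compounds, 5 hr at 37 C. Add FRET substrate, 1.5 hr RT. Add CellTiter-Glo, 30 min RT; read luminescence.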
Test [3] in a line: qHTS assay to identify small molecule agonists of the endoplasmic reticulum stress response signaling pathway (AID 1159516; active = well fitted activation curve with a large enough effect in the signal ratio in the repeat runs, not every such curve was filed as active; the % refers to the signal ratio). The method in brief:
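Beta-lactamase expression from the ER stress response element in HeLa reporter cells is quantified with the LiveBLAzer B/G FRET substrate, read at 405 nm excitation after 2 hr at room temperature, following 5 hr compound treatment at 37 C.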

A short description of test [4]: qHTS assay to identify small molecule agonists of the endoplasmic reticulum stress response signaling pathway - cell viability counter screen (AID 1159517; calls by dose curve; note: series mostly up to about 61 µM; nearly all actives have a fitted effect of over 50% in size). The method in brief: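 Cytotoxicity of test compounds toward ESRE-bla HeLa cells was assessed after 5 hr exposure. The luminescent CellTiter-Glo signal was measured 30 min after reagent addition.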
Test [5] can be described thus: qHTS assay to identify small molecule antagonists of the retinoid-related orphan receptor gamma (ROR-gamma) signaling pathway - cell viability counter screen (AID 1159520). Note: nearly all actives have a fitted effect of over 50% in size. In a few lines: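 Tet-on ROR gamma CHO cells (1,000/well) were plated 4 hr, given compounds in DMSO for 2 hr at 37 C, then induced with 1 uM final doxycycline for 16 hr. Viability was read as ATP by CellTiter-Glo luminescence after 30 min.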

The target of test [6] is Nuclear receptor ROR-gamma (Homo sapiens) (UniProt P51449). The test can be described thus: qHTS assay to identify small molecule antagonists of the retinoid-related orphan receptor gamma (ROR-gamma) signaling pathway (AID 1159521;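 note: CHO cells with doxycycline inducible ROR-gamma driving an RORE luciferase reporter; top concentration of the series differs between compounds; nearly all actives have a fitted effect of over 50% in size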). In a few lines:
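Tet-on RORγ CHO cells carrying a ROR response element–luciferase reporter were pretreated with compounds for 2 h, then induced with 1 uM (final) doxycycline hyclate for 16 h at 37 C. Antagonism was read as decreased ONE-Glo luminescence.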

Test [7] is described as follows: qHTS assay to identify small molecule agonists of the AP-1 signaling pathway - cell viability counter screen (AID 1159525; calls by dose curve; note: nearly all actives have a fitted effect of over 55% in size). The method in brief:
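Each titration point was normalised to DMSO and tetra n-octyl ammonium bromide controls. The read was Cell Titer Glo luminescence after 30 min at RT, following 5 h compound exposure of ME-180 AP-1-bla cells at 37 °C.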

A short description of test [8]: qHTS assay to identify small molecule agonists of the AP-1 signaling pathway (AID 1159526; calls by dose curve).
Test [9] deals with Retinoic acid receptor RXR-alpha (Homo sapiens) (UniProt P19793). The test can be described thus: qHTS assay to identify small molecule agonists of the RXR signaling pathway (AID 1159527; calls by dose curve; note: nearly all actives have a fitted effect of over 35% in size; note: potency is the fitted concentration of half-maximal effect). The method in brief:
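GeneBLAzer RXR-alpha-UAS-bla HEK 293T cells in medium with 2% charcoal-stripped FBS, pre-incubated 5 hr at 37 C, then exposed to compounds 16 hr. Beta-lactamase reporter read by FRET substrate, 2 hr room temperature, 460/530 nm emission.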

Test [10] in a line: qHTS assay to identify small molecule agonists of the RXR signaling pathway - cell viability counter screen (AID 1159529). The method in brief: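 RXR-alpha-UAS-bla HEK 293T cells in medium with 2% charcoal-stripped FBS were preincubated 5 hr, then exposed to compounds for 16 hr at 37 C. Viability was read as CellTiter-Glo luminescence after 30 min at room temperature.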
Test [11] in a line: qHTS assay to identify small molecule antagonists of the retinoid acid receptor (RAR) signaling pathway - cell viability counter screen (AID 1159551). Note: nearly all actives have a fitted effect of over 35% in size. The method in brief:
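Viability of C3RL4 cells is quantified from ATP by luminescence after 6 h treatment at 37 C with compounds and 1 uM retinol.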

A short description of test [12]: qHTS assay to identify small molecule agonists of the retinoic acid receptor (RAR) signaling pathway (AID 1159553). In a few lines: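 Compounds dissolved in DMSO were pinned onto C3RL4 cells seeded the previous day, and plates were held 6 hr at 37 C. RARE-driven luciferase output was then read by luminescence.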
Test [13] deals with Luciferin 4-monooxygenase (Photinus pyralis) (UniProt P08659). Briefly: qHTS assay to identify small molecule inhibitors of firefly luciferase (AID 1224835). Note: series mostly up to about 120 µM; nearly all actives have a fitted effect of over 25% in size. In a few lines: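 Quantitative HTS format; KM concentrations of both substrates. Purified P. pyralis FLuc activity quantified from luminescence images.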
Test [14] is described as follows: qHTS assay to identify small molecule agonists of the constitutive androstane receptor (CAR) signaling pathway - cell viability counter screen (AID 1224836). Note: series mostly up to about 92 µM; nearly all actives have a fitted effect of over 45% in size. The method in brief:
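HepG2 cells stably carrying hCAR and a CYP2B6-2.2kb reporter were plated 4 h, then given compounds at 15 concentrations plus PK11195 (final 0.75 uM). After 23 h at 37 C, viability was read by CellTiter-Fluor fluorescence.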

Test [15] in a line: qHTS assay to identify small molecule antagonists of the constitutive androstane receptor (CAR) signaling pathway - cell viability counter screen (AID 1224837). Note: series mostly up to about 92 µM; nearly all actives have a fitted effect of over 45% in size. In a few lines: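 In quantitative HTS format, compounds at 15 concentrations were applied to HepG2 cells double-transfected with hCAR and CYP2B6-2.2kb under 50 nM CITCO stimulation; live-cell protease activity was read after 23 hr via CellTiter-Fluor.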

For test [16], the target named is Nuclear receptor subfamily 1 group I member 3 (Homo sapiens) (UniProt Q14994). Briefly: qHTS assay to identify small molecule antagonists of the constitutive androstane receptor (CAR) signaling pathway (AID 1224838). Note: nearly all actives have a fitted effect of over 40% in size. The method in brief: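 CITCO-stimulated (50 nM final) HepG2 cells stably transfected with hCAR and CYP2B6-2.2kb luciferase were exposed to compounds at 15 concentrations for 24 h at 37 C/5% CO2. A luciferase reagent was added and luminescence recorded after 30 min.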

The target is the same in test [17]. Briefly: qHTS assay to identify small molecule agonists of the constitutive androstane receptor (CAR) signaling pathway (AID 1224839). Note: series mostly up to about 92 µM; nearly all actives have a fitted effect of over 15% in size. The method in brief: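 HepG2 cells stably expressing hCAR and a CYP2B6-2.2kb luciferase reporter were treated with compounds at 15 concentrations plus 0.75 uM PK11195 (final) for 24 h at 37 C; luminescence was read after ONE-Glo addition.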

The nature of test [18]: qHTS assay to identify small molecule antagonists of the estrogen related receptor signaling pathway with the pleiotropic PPARgamma coactivator (PGC) from Tox21 10K library - cell viability counter screen (AID 1224840; active = well fitted cell-killing curve with a large enough effect in the repeat runs, not every such curve was filed as active; note: nearly all actives have a fitted effect of over 40% in size). In a few lines:
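Viability counter screen, PGC/ERR cells: 17.5 h compound exposure at 37 C, CellTiter-Fluor fluorescence endpoint.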

Test [19] in a line: qHTS assay to identify small molecule antagonists of the estrogen related receptor (ERR) signaling pathway from Tox21 library - cell viability counter screen (AID 1224834). Note: nearly all actives have a fitted effect of over 30% in size. The method in brief: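 In this quantitative HTS format, ERR cells receive compounds in DMSO and are incubated for 17.5 h at 37 C. Live-cell protease activity is then detected with CellTiter-Fluor.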
The nature of test [20]: qHTS assay to identify small molecule antagonists of the retinoic acid receptor (RAR) signaling pathway (AID 1159552; note: nearly all actives have a fitted effect of over 50% in size). In a few lines:
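RARE-luc C3RL4 cells; cpds + 1 uM (final) retinol, 6 hr, 37 C/5% CO2; luciferase reagent, 30 min RT, luminescence readout. Inhibitors of retinol-driven signal scored.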

Results filed as inconclusive are left out. Unmarked numbers belong to inactive results. Calls of active or inactive are those of the source. Unless noted, calls come from the whole dose curve; as a rule, active = well fitted curve in the direction sought with a large enough effect in the repeat runs; inconclusive = weak or mixed curves; inactive = no such curve, though single readings can be large; an effect the other way counts as inactive or inconclusive.

Chain of Luciferin 4-monooxygenase (Photinus pyralis) (P08659 whole entry, looked up): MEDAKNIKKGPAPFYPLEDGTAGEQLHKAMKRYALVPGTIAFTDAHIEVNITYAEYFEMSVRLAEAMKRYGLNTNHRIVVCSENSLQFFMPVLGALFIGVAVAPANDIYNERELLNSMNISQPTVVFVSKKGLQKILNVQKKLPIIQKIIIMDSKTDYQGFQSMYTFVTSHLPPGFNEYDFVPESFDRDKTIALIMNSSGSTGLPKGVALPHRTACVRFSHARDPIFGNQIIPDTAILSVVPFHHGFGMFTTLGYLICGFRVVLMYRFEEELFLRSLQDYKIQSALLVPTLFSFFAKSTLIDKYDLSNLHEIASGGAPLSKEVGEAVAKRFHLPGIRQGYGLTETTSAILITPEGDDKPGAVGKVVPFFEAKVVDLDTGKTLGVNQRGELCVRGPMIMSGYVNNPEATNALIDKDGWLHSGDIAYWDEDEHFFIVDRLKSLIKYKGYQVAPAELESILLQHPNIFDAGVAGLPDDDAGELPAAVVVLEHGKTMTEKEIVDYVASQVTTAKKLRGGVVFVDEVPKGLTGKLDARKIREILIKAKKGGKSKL
Chain of Nuclear receptor subfamily 1 group I member 3 (Homo sapiens) (Q14994 whole entry, looked up): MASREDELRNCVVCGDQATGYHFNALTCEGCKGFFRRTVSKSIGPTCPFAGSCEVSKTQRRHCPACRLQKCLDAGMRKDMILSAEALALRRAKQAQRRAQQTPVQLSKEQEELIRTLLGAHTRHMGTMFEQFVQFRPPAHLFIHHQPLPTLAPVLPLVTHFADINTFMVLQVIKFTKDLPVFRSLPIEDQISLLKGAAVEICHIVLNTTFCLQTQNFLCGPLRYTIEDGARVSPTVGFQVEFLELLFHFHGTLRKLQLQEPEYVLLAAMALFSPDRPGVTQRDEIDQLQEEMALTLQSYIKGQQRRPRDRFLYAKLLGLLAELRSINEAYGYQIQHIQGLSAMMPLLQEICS
Chain of Retinoic acid receptor RXR-alpha (Homo sapiens) (P19793 whole entry, looked up): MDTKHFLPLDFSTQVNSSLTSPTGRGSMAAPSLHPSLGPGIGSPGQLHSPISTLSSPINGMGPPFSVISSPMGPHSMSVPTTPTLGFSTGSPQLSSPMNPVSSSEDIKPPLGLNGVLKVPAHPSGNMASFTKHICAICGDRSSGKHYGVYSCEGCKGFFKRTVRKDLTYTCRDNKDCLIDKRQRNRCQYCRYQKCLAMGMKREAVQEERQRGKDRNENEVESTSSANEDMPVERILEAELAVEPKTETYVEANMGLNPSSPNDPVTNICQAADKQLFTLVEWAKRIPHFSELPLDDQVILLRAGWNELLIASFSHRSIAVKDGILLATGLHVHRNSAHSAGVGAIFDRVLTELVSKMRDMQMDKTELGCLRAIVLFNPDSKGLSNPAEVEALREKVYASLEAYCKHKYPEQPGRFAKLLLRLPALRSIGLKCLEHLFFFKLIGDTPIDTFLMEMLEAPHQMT

On to `O=C(O)/C=C(\CC(=O)O)C(=O)O`, for which the compound was called inactive in test [1], in test [2], in test [4], in [5], in test [6] and in test [7]. The compound was called inactive in test [11], in test [14], in [15], in test [16] and in test [18]. Further, the Potency entry in test [3], in test [8], in test [9], in [10], in [12] and in [13] was “inactive” each time. Moreover, the Potency entry in test [17] was “inactive”.
Regarding `CNCCc1ccccn1`, the call in [1], in [2], in test [4], in test [5], in test [6] and in test [7] was inactive. For the same compound, the compound was called inactive in [11], in test [19], in test [14], in [15] and in test [18]. Besides, the Potency entry in test [3], in [8], in [9], in test [10], in test [12] and in [13] was “inactive” throughout.
As to `CCO/C=C1\N=C(c2ccccc2)OC1=O`, the call in test [1], in test [2], in [4], in test [5], in [6] and in test [7] was inactive. Besides, the compound was called inactive in test [11], in [19], in [14], in [15] and in test [18]. Besides, the Potency entry in test [3], in test [8], in test [9], in test [10], in test [12] and in [13] was “inactive” in each case.
As for `CC12CCCC=C1C(=O)OC2=O` (configuration not stated), the compound was classed as inactive in test [1], in [2], in test [4], in [5], in test [6] and in test [7]. Moreover, the compound was called inactive in test [11], in [19], in test [14], in test [15] and in test [18]. Moreover, the Potency result in test [3], in test [8], in [9], in test [12] and in test [13] was “inactive” throughout.
With `N#Cc1ccccc1C#N`, the result in test [1], in test [2], in [4], in test [5], in test [6] and in test [7] was inactive. Further, the outcome in [11], in test [19], in [14], in test [15] and in [18] was inactive. The Potency entry in test [3], in test [8], in test [9], in test [12] and in test [13] was “inactive” in each case.
With `CCOc1ccccc1OCCN[C@H](C)Cc1ccc(OC)c(S(N)(=O)=O)c1`, the compound was classed as inactive in test [1], in test [2], in test [4], in test [5], in test [6] and in [7]. Also, the compound was classed as inactive in test [11], in test [20], in test [19], in [14], in test [15] and in test [16]. Also, the Potency result in test [3], in test [8], in test [9], in test [12], in test [13] and in test [17] was “inactive” in each case.
With `CCOC(=O)CC(C(C)=O)C(C)=O`, the outcome in test [1], in [2], in test [4], in test [5], in test [6] and in [7] was inactive. The compound was called inactive in test [11], in [14], in test [15], in [16] and in [18]. In addition, the Potency result in test [3], in test [8], in test [9], in [10], in test [12] and in test [13] was “inactive” throughout. In [17], the Potency entry is “inactive”.
Regarding `O=Cc1ccccc1S(=O)(=O)O`, the result in test [1], in [2], in test [4], in [5], in test [6] and in test [7] was inactive. Moreover, the call in test [11], in [19], in [14], in [15] and in [18] was inactive. Further, the Potency entry in test [3], in test [8], in test [12], in [13] and in test [17] was “inactive” each time. Besides, in [9], the Potency was 9.77 µM (active).
